Screen size: about 260,000 compounds; about 2,200 (0.85%) were called active. Shown is part of a subset that was picked to be rich in actives. Unmarked numbers belong to inactive results.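 The calls were made as follows: active = compounds whose cAMP rise, as percent of the full-agonist control response, exceeds 60; inactive = the rest.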

The target in this assay is Prostaglandin E2 receptor EP2 subtype (Homo sapiens) (UniProt P43116). The assay can be described thus: modulation of human EP2 prostaglandin signaling – cell-based, HTRF cAMP, PGE2 stimulation, primary screen (AID 940).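 Also: rat C6 glioma line stably carrying human EP2 under a CMV promoter; the protocol text gives 20 µM as final concentration; 100% = response of wells given 1 µM PGE2.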 Conditions: EP2-expressing cells, cAMP HTRF FRET, PGE2 co-stimulation; at 25 µM; active compounds read high.
Prostaglandin E2 receptor EP2 subtype (Homo sapiens), sequence (P43116 whole entry, looked up): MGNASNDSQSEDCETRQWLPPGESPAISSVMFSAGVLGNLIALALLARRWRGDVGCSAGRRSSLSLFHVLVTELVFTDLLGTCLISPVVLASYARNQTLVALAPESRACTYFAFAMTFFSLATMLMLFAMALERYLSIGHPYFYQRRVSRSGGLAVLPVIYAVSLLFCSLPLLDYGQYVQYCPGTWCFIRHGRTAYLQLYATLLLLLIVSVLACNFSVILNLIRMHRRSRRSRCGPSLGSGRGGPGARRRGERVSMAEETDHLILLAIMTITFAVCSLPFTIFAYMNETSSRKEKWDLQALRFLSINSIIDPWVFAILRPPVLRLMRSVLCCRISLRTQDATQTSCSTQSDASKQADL
In the case of `Cc1nc2nc(N)ccc2c(C)c1C`, the induction is -9.42%.
As for `COc1ccc2cc(C#N)c(SCC(=O)Nc3ccccc3Br)nc2c1`, the induction was 66.9% (active).
Next, `Cc1ccc(/C=N/NC(=O)CSc2ccccn2)o1`: -4.32%; `CC(c1ccccc1)n1c(Br)nc2c1c(=O)n(C)c(=O)n2C` (stereo not drawn): -1.23%.
Next, `O=C(Nc1nnc(SCC(=O)N2CCCCC2)s1)c1ccco1`: -9.97%; `CC1CCCN(CC(=O)N2CCN(C(=O)CN3CCCC(C)C3)CC2)C1` (stereo not drawn): -44.2%.
Next, `O=c1c2ccccc2nc2n1C1(CCCCC1)Cc1ccccc1-2`: 68.8% (active); `CCOc1cccc(/C(O)=C2/C(=O)C(=O)N(CCN3CCOCC3)C2c2ccc(C)o2)c1` (stereo not drawn): -20%.
Regarding `COCCNCC(=O)N1CCc2ccccc21`, the induction was 10.7%.
For the molecule `CCOc1ccc(-c2nc(-c3cc4ccccc4[nH]c3=O)no2)cc1`, the induction was -8.73%.
Next, `COc1ccc2c(c1)C(C)=CC(C)(C)N2C(=O)CNCc1ccc2c(c1)OCO2`: 62.2% (active); `Cc1nn(CC(=O)NC2CCCC2)c(=O)c2cc3sccc3n12`: 1.55%; `COC(=O)Cn1c(C)nc2ccccc2c1=O`: 6.77%.
Next, `c1ccc(-c2cc(N3CCCCC3)c3ccccc3n2)cc1`: 40.2%; `CCCOC(=O)Cn1cnc2sc(C)c(-c3ccc(Cl)cc3)c2c1=O`: 27.2%.
Next, `O=C(CCSc1nc(-c2ccc3c(c2)OCO3)cc(C(F)(F)F)n1)NCc1ccncc1`: -33.7%; `O=P(O)(CP(=O)(c1ccccc1)c1ccccc1)c1ccccc1O`: -5.29%; `CS(=O)(=O)N1CCc2cc(C(=O)N3C4CCC3CC(c3ccc(F)cc3)C4)ccc21` (stereo not drawn): -36.1%.
Turning to `CN(C(=O)CSc1nc(C2CC2)nc2ccccc12)c1nc(-c2ccccc2)cs1`, the induction is 0.29%.
Next, `COc1ccccc1NC(=O)COc1ccc(/C=C/C2=CCN(C)CC2)cc1OC`: -73.1%.
Next, `COc1ccc2cc(C)c3nn(CC(=O)N4CCC(C)CC4)c(=O)n3c2c1`: -70.2%; `COC(=O)c1c(NC(=O)C2CC2)sc(C(=O)Nc2cc(C)ccc2C)c1C`: -75.5%.
In the case of `O=C(Nc1ccccc1N1CCCCC1)c1cccc(F)c1`, the induction was 66.7% (active).
For `CC1(C)Cc2c(C#N)c(SCc3nc4ccccc4[nH]3)nc(N3CCOCC3)c2CO1`, the induction is -21.7%.
Next, `CCOCCCNC(=O)CSc1ncnc2c1sc1nc3ccccc3cc12`: -36%; `CNCC(O)c1ccc(O)c(O)c1` (stereo not drawn): 68.4% (active); `COc1ccc(-c2nnn(CC(=O)Nc3ccc(F)cc3F)n2)cc1OC`: -72%.
Next, `O=C(Cn1nc(-c2ccncc2)oc1=O)N1CCCCC1`: -10.9%.
Next, `CCN(CC)CCN(Cc1cc2cccc(C)c2[nH]c1=O)C(=S)NCCOC`: -15.8%.
`COC(=O)c1sccc1NC(=O)COc1ccc(Cl)cc1`: the induction was 61.7% (active).
`COCC(=O)Nc1nnc(Cc2ccccc2)s1`: the induction was -1.1%.
Next, `CSc1ccccc1C(=O)Nc1cccc(C(C)=O)c1`: 10.1%; `Cc1ccccc1-c1n[nH]c(=S)n1C`: 25.6%.
In the case of `COC(=O)C1NN=C(C(=O)c2ccc(Br)cc2)C1c1cccc(Br)c1` (stereo not drawn), the induction was 0.95%.
Take `O=c1c2ccccc2c(-c2ccccc2)nn1Cc1ccccc1`: the induction was 66.7% (active).
For `Cc1n[nH]c(=S)n1/N=C/c1ccc(Br)o1`, the induction was -3.02%.
`Cc1ccccc1-n1c(SCC(=O)N2CCCCCC2)nnc1-c1cccnc1`: the induction is -15.5%.
Next, `CC(C)Oc1c(Br)cc(Br)cc1/C=N/NC(N)=S`: 62% (active).

Values taken from PubChem BioAssay AID940 (Emory University Molecular Libraries Screening Center, 2007).
